C diff growth – C. difficile growth inhibitors, primary screen, HTS; Clostridium difficile clinical isolate growth, OD600, 24 h; hits give low values; growth activity, negative = inhibition, % at 16 µg/mL (by protocol); 86,000 compounds, 0.25% hits;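 active means mean growth activity at or below -80% and every replicate also at or below -80%; inconclusive means mean at or below -80% but some replicate above -80%; inactive means mean growth activity above -80%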;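 further: 0% = DMSO wells and -100% = levofloxacin 16 µg/mL wells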
Pf Dd2 inh – P. falciparum Dd2 growth inhibitors, primary screen, SYBR Green fluorescence, single dose replicates. 72 h; hits give low values. activity change, % at 10 µM. 94,000 compounds, 2.3% hits. AID 1159554, 2015; in the data active means activity change below about -80%; inconclusive means no clear call, values can overlap the other calls
T cruzi growth-1 – T. cruzi intracellular proliferation inhibitors, primary screen, cell-based, beta-gal Tulahuen parasites, NIH3T3 host, luminescence. 77,000 compounds, 5.9% hits. AID 624255, 2012. inhibition, % at 8.34 µM. T. cruzi beta-gal in NIH3T3, GalScreen luminescence, 90 h;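 active means mean inhibition above about 93%, with at least 55% of replicates each passing it, limit read from the data, passing the limit was not always enough; inconclusive means only one of those two conditions holds; inactive means neither condition holds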
T cruzi growth-2 – T. cruzi intracellular proliferation inhibitors, confirmation, cell-based, NIH3T3 host, beta-gal parasite, luminescence, cherry-pick; shares compounds with T cruzi growth-1; T. cruzi beta-gal in NIH3T3, GalScreen luminescence, 90 h; inhibition, % at 8.35 µM; 5,600 compounds, 72% hits; AID 651739, 2012;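 active means mean replicate inhibition above about 95% and at least 55% of replicates individually reaching it, limit read from the data; inconclusive means only one of the two criteria is met; inactive means neither criterion is met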
T cruzi growth-3 – inhibitors of intracellular T. cruzi replication, confirmation, NIH3T3 host cells, beta-gal parasites, cherry-pick, set 2; shares compounds with T cruzi growth-1; T. cruzi beta-gal in NIH3T3, GalScreen luminescence, 90 h; inhibition, % at 2.09 µM; 5,600 compounds, 21% hits; AID 651740, 2012;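 active means mean inhibition above about 95%, with at least 55% of replicates also reaching it, limit read from the data; inconclusive means meets just one of the two conditions; inactive means meets neither condition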;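 further: plate controls were neutral control median for no effect and positive control median for full effect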
3T3 cytotox – cytotoxicity in mouse NIH/3T3 fibroblasts, confirmation, cytotoxicity control for T. cruzi proliferation inhibitor project, cell-based, cherry-pick, single point. shares compounds with T cruzi growth-1. NIH/3T3 viability, CellTiter-Glo ATP luminescence, 90 h. cytotoxicity (signal decrease), % at 8.35 µM. 5,600 compounds, 14% hits. AID 651742, 2012;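 active means mean signal decrease across replicates above about 35% based on untreated-well scatter, with enough replicates individually passing, limit read from the data; inconclusive means no rule stated though some were filed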;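 further: 0% = median of neutral control wells and 100% = median of positive control wells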
NIH3T3 tox 2 – NIH/3T3 fibroblast cytotoxicity, confirmation, cytotoxicity control, cell-based, cherry-pick, single point, set 2 | AID 651744, 2012 | 5,600 compounds, 56% hits | inhibition, % at 24.9 µM | NIH/3T3 viability, CellTiter-Glo ATP luminescence, 90 h | shares compounds with T cruzi growth-1;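 active means mean loss of cell viability signal at or above a set limit, and enough replicates individually reaching it; inconclusive means meets only the mean limit or only the replicate share; inactive means meets neither condition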;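 further: 0% = median of neutral control wells and 100% = median of positive control wells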
An asterisk follows results filed as active; ? = inconclusive; nt = no result given; ! = not confirmed by another sample. Only some compounds are listed: those with a hit (about 6.8% of all), similar ones and a draw of the others.

SMILES	C diff growth	Pf Dd2 inh	T cruzi growth-1	T cruzi growth-2	T cruzi growth-3	3T3 cytotox	NIH3T3 tox 2
COCC#Cc1ccc2c(c1)O[C@H](CN(C)Cc1ccccc1)[C@H](C)CN([C@@H](C)CO)S2(=O)=O	1.8	-31.8	47.5	nt	nt	nt	nt
COc1ccc(NC(=O)Nc2ccc3c(c2)C(=O)N([C@@H](C)CO)C[C@H](C)[C@@H](CN(C)S(=O)(=O)c2ccc(OC)cc2)OCCCC[C@H](C)O3)cc1	-1.8	-61.1	?	108.5*	23.2	17.6	3.3
C[C@H](CO)N1C[C@H](C)[C@H](CN(C)C(=O)Nc2ccccc2)Oc2ncc(C#Cc3ccc(C(F)(F)F)cc3)cc2C1=O	21.6	-34.7	116.8*	107.7*	?	16.5	105.1*
O=C(Nc1ccccc1)N1CCCCN2[C@@H](CO)[C@@H](c3ccc(-c4ccccc4F)cc3)[C@@H]2C1	57.5	-36.6	94.9	nt	nt	nt	nt
CCC(=O)N(C)C[C@@H]1Oc2cc(C#CC3CCCCC3)ccc2S(=O)(=O)N([C@H](C)CO)C[C@H]1C	-24.4	-37.2	81.6	nt	nt	nt	nt
C[C@@H]1CCCCO[C@@H](CN(C)C)[C@H](C)CN([C@@H](C)CO)C(=O)c2cc(NC(=O)Nc3cccc4ccccc34)ccc2O1	0.9	15.9	28.8	nt	nt	nt	nt
CO[C@@H]1CN(C)C(=O)c2cc(NC(=O)Cc3ccccc3)ccc2OC[C@@H](C)N(C(=O)c2ccccc2F)C[C@@H]1C	nt	-50.1	-94.7	nt	nt	nt	nt
CO[C@H]1CN(C)C(=O)c2cc(NC(=O)C3CC3)ccc2OC[C@H](C)N(Cc2cc(F)ccc2F)C[C@@H]1C	nt	-76.6	97.2*	108.4*	24.5	20.6	45.1*
CCC(=O)N(C)C[C@H]1Oc2cc(C#Cc3ccncc3)ccc2S(=O)(=O)N([C@H](C)CO)C[C@@H]1C	7.2	-16.1	31.3	nt	nt	nt	nt
COc1cccc(S(=O)(=O)N(C)C[C@@H]2Oc3ncc(C#CCC(C)C)cc3C(=O)N([C@H](C)CO)C[C@H]2C)c1	0.9	-48.3	112.4	nt	nt	nt	nt
CO[C@@H]1CC[C@H]2CCN(C)C(=O)[C@H](C)N(C)C(=O)c3cc(C#N)ccc3OC[C@@H]1O2	8.3	nt	-4.5	nt	nt	nt	nt
CC(C)NC(=O)N(C)C[C@H]1OCCCC[C@@H](C)Oc2ccc(NC(=O)C3CCCCC3)cc2C(=O)N([C@H](C)CO)C[C@@H]1C	-3.1	-5.3	98.7*!	-42.8	-41.3	0.9	10.0
CCC(=O)NC[C@@H]1[C@H](c2ccc(-c3ccccc3)cc2)[C@@H](CO)N1C(=O)C1CC1	-4.6	11.1	59.0	nt	nt	nt	nt
COc1ccc(S(=O)(=O)Nc2ccc3c(c2)C(=O)N([C@H](C)CO)C[C@@H](C)[C@@H](CN(C)S(=O)(=O)c2ccc(Cl)cc2)OCCCC[C@H](C)O3)cc1	-3.3	-72.0	99.5*	101.8*	?	-31.5	0.6
O=C(C[C@@H]1CC[C@@H]2[C@H](COC[C@H](O)CN2S(=O)(=O)c2cccc(F)c2)O1)NCCCN1CCOCC1	nt	-2.6	15.2	nt	nt	nt	nt
CC(C)(O)C#Cc1ccc([C@@H]2[C@@H](CO)N3CCCCN(C(=O)c4cccc(F)c4)C[C@H]23)cc1	1.8	16.1	120.1*	92.6	-3.6	-7.2	18.6
C/C=C/c1ccc2c(c1)O[C@@H](CN(C)Cc1cncnc1)[C@H](C)CN([C@@H](C)CO)S2(=O)=O	-2.7	6.5	nt	nt	nt	nt	nt
C[C@H]1CCCCO[C@H](CN(C)C(=O)Nc2cccc3ccccc23)[C@@H](C)CN([C@@H](C)CO)C(=O)c2cc(NC(=O)Nc3cccc4ccccc34)ccc2O1	nt	-33.4	50.2	nt	nt	nt	nt
CO[C@H]1CN(C)C(=O)c2ccc(NC(=O)Nc3cc(F)ccc3F)cc2OC[C@@H](C)N(C(=O)c2cnccn2)C[C@H]1C	nt	-43.1	13.7	nt	nt	nt	nt
Cc1ccccc1-c1ccc2c(c1)O[C@H](CN(C)Cc1ccncc1)[C@H](C)CN([C@@H](C)CO)S2(=O)=O	-1.3	-54.7	96.8*	106.7*	74.7	51.5*	?
COc1ccccc1NC(=O)N1CCCCN2[C@@H](CO)[C@@H](c3ccc(-c4ccccc4)cc3)[C@@H]2C1	48.3	-70.5	?	104.3*	86.7	61.1*	104.1*
COc1ccc(NC(=O)Nc2ccc3c(c2)C(=O)N([C@H](C)CO)C[C@H](C)[C@H](CN(C)S(=O)(=O)c2ccc(OC)cc2)OCCCC[C@H](C)O3)cc1	-0.3	-44.7	?	104.0*	50.5	3.1	13.8
CNC[C@H]1Oc2ccc(NS(=O)(=O)c3c(C)noc3C)cc2C(=O)N([C@@H](C)CO)C[C@H]1C	-9.9	64.7	13.2	nt	nt	nt	nt
C[C@@H]1CCCCO[C@H](CN(C)S(=O)(=O)c2cn(C)cn2)[C@@H](C)CN([C@@H](C)CO)C(=O)c2cc(NC(=O)NC3CCCCC3)ccc2O1	-1.8	10.2	14.5	nt	nt	nt	nt
Cc1ccccc1-c1ccc([C@@H]2[C@@H](CO)N3CCCCN(S(=O)(=O)c4cn(C)cn4)C[C@H]23)cc1	-6.0	-37.0	88.5	nt	nt	nt	nt
SMILES	C diff growth	Pf Dd2 inh	T cruzi growth-1	T cruzi growth-2	T cruzi growth-3	3T3 cytotox	NIH3T3 tox 2
COc1ccc(S(=O)(=O)Nc2ccc3c(c2)CC(=O)N([C@H](C)CO)C[C@H](C)[C@@H](CN(C)S(=O)(=O)c2ccc(C)cc2)O3)cc1	-6.7	-48.9	-14.6	nt	nt	nt	nt
COc1ccc2c3c(n(C)c2c1)[C@H](CO)N(C(=O)C1CC1)CC31CCN(C(=O)CN(C)C)CC1	-2.7	-78.4	nt	nt	nt	nt	nt
C[C@@H]1CN([C@H](C)CO)C(=O)c2cc(NS(=O)(=O)c3ccc(F)cc3)ccc2O[C@H]1CN(C)Cc1ccc(Oc2ccccc2)cc1	16.5	-21.3	50.2	nt	nt	nt	nt
C[C@H]1CN([C@@H](C)CO)S(=O)(=O)c2ccc(C#CC3CC3)cc2O[C@H]1CN(C)Cc1ccccc1	7.0	-25.3	57.5	nt	nt	nt	nt
CC(C)C#Cc1ccc2c(c1)O[C@@H](CN(C)C(=O)c1cccc(F)c1)[C@@H](C)CN([C@H](C)CO)S2(=O)=O	15.9	-67.2	104.7*	101.8*	61.4	14.9	53.9*
COc1cccc(C(=O)Nc2ccc3c(c2)OC[C@H](C)N(CCc2ccccc2)C[C@@H](C)[C@@H](OC)CN(C)C3=O)c1	nt	-34.8	119.1*	108.5*	61.9	13.0	-0.6
C[C@H](CO)N1C[C@H](C)[C@@H](CN(C)S(=O)(=O)c2cn(C)cn2)Oc2ccc(NC(=O)CCC(F)(F)F)cc2CC1=O	-6.9	41.9	-10.8	nt	nt	nt	nt
C[C@H]1CN([C@@H](C)CO)C(=O)c2cccc(NC(=O)C3CC3)c2O[C@H]1CN(C)C(=O)Nc1ccccc1	-3.0	24.9	-1.4	nt	nt	nt	nt
O=C(Nc1ccccc1)N1CCCCN2[C@H](CO)[C@@H](c3ccc(Br)cc3)[C@H]2C1	1.5	-24.8	85.3	nt	nt	nt	nt

Source: PubChem BioAssay
